Experimental data as given in PubChem BioAssay (NCI).
This is part of a sample that, as a whole, favours compounds with a hit. Of some 83,000 tested, about 20% had one in any assay.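 Growth was measured after 48 h exposure to one concentration of compound in 96-well plates. Values under 10 count as active.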 The source made the active and inactive calls.

These compounds were tested on MDA-MB-468 breast (assay: NCI-60 one-dose screen, 48 h (100 = growth as untreated, 0 = no growth, -100 = all killed)). Settings: 10 µM unless noted.
In the case of CCCCc1n(Cc2ccc3ccccc3c2)c2ccccc2[n+]1Cc1ccc2ccccc2c1, the growth is reported as -78.1% (active). For O=c1c2cc(-c3ccc(F)cc3F)ccc2n(Nc2ccccc2)c(=O)n1-c1cccc(C(F)(F)F)c1, the growth was -10.4% (active). O=C(Nc1ncc(Cc2ccc(Cl)cc2)s1)C1=NCCCCN1 was tested, and the growth was 102% (inactive). For CC(Nc1ncnc2ccc(-c3cnc(N)nc3)cc12)c1ccccc1 (stereo not given), the growth was -28.6% (active). With NC1=Nc2cc(OCCCN3Cc4ccccc4C3)c(OCC3CC3)cc2C12CCCC2 the growth was 31.9% (inactive). With COc1cccc(-c2nc(-c3ccc(NC(=O)c4ccccc4)cc3)[nH]c2-c2ccnc(Br)c2)c1 the growth was 28.8% (inactive). Cc1cc(-c2ccc(N=Nc3c(C)nn(-c4ccc(S(=O)(=O)O)cc4)c3O)c(C)c2)ccc1N=Nc1ccc(O)c(C(=O)O)c1 was tested, and the growth was 113% (inactive). For CC12O[C@H](C[C@@H](O)[C@H]1O)n1c3ccccc3c3c4c(c5c6ccccc6n2c5c31)C(=O)N(CCCN)C4=O, the growth was 17.1% (inactive). COc1cc(-c2nc(C(=O)Nc3ccc(C)cc3)nn2-c2ccc(F)c(F)c2)cc(OC)c1OC was tested, and the growth was 109% (inactive). With COc1ccc(/C=C/C(=O)c2cc3c(N)c(C(=O)Nc4ccccc4Cl)sc3nc2C)cc1 the growth was 5.35% (active). In the case of COc1ccc(-c2[nH]ncc2Nc2cc(OC)c(OC)c(OC)c2)cc1, the growth is reported as 21.7% (inactive). With CS(=O)c1nccc(-c2c(-c3ccc(F)c(OCc4ccc(F)cc4)c3)nc3sccn23)n1 (stereo not given) the growth was -69.4% (active). With Cc1ccc(CN2CCC(C(=O)Nc3ccc(-c4cc5ccccc5[nH]4)cc3)CC2)o1 the growth was 5.26% (active). For O=C1/C=C/[C@@H](O)[C@@H]2C[C@@H](O)C[C@H]2/C=C/CCC[C@H](CO)O1, the growth was -20.1% (active). With COc1ccc(C/C(C)=C(/c2ccc(OCCN3CCCC3)cc2)c2ccc(OC(=O)NCc3ccccc3)cc2)cc1 the growth was 78.9% (inactive). In the case of Cc1nc2sc(C(=O)Nc3ccc(Cl)cc3)c(N)c2cc1C(O)c1ccccc1 (stereo not given), the growth is reported as -0.107% (active). In the case of O=c1c2c(c3ccccc3n1-c1ccccc1)NC(=S)NC2c1ccccc1 (stereo not given), the growth is reported as 74.4% (inactive). O=C1C(=O)c2cccnc2-c2ncccc21 was tested, and the growth was -91% (active). COc1ccc(/C=C(\C#N)n2nnc3c(F)cccc32)cc1 was tested, and the growth was -7.36% (active). In the case of O=S(=O)(NCCCNc1nccc(-c2c(-c3ccccc3)nc3sccn23)n1)c1ccc(F)cc1, the growth is reported as 35.5% (inactive). NCCN1CCNCC1 was tested, and the growth was 95.2% (inactive). For COc1ccc2nc3cc(Cl)ccc3c(NCCNCC(C)O)c2c1 (stereo not given), the growth was 38.6% (inactive). For CC1(C)[C@@H](O)CC[C@]2(C)[C@H]3CC[C@@H]4[C@H]5[C@H](C(=O)/C=C\c6ccccn6)CC[C@]5(O)CC[C@@]4(C)[C@]3(C)CC[C@@H]12, the growth was 23.8% (inactive). For OCCNc1ccccc1, the growth was 99.4% (inactive). O=S(=O)(NCCNc1nccc(-c2c(-c3cccc(O)c3)nc3sccn23)n1)c1ccc(F)cc1 was tested, and the growth was 64.8% (inactive). C#CC(=O)Nc1cccc(Nc2nc3c(c(NCc4ccccc4)n2)CCCC3)c1 was tested, and the growth was -54.7% (active). In the case of O=C1Nc2cc(-c3ccc(NC(=O)c4ccccc4)cc3)ccc2/C1=C/c1ccc[nH]1, the growth is reported as 2.14% (active). For CCOC(=O)CC[C@H](NC(=O)c1ccc(N(C)Cc2cnc3nc(N)nc(N)c3n2)c2ccccc12)C(=O)OCC, the growth was 27.1% (inactive). CN(C)c1ccc(NC(=O)c2ccc(/C=C/C(=O)c3ncc[nH]3)cc2)cc1 was tested, and the growth was 45.6% (inactive). With c1ccc(CNc2nc(Nc3ccc(-c4nc5ccccc5[nH]4)cc3)c3cn[nH]c3n2)cc1 the growth was -22% (active). For CCN1C(=O)N(CC)C2C1NN=c1s/c(=C\c3ccccc3)c(=O)n12 (stereo not given), the growth was 22.5% (inactive). For O=S1(=O)OC(c2cc(Cl)c(O)c(Br)c2)(c2cc(Cl)c(O)c(Br)c2)c2ccccc21, the growth was 118% (inactive). N#Cc1cccc(-c2c(-c3ccc4ccccc4c3)oc3ccccc3c2=O)c1 was tested, and the growth was 3.16% (active). C#CC(C(C)C)N(CCO)CCCC (stereo not given) was tested, and the growth was 103% (inactive). With COc1ccc2c(c1)c(-c1nc(-c3cn(C)c4ccncc34)cs1)cn2C the growth was -28.4% (active). With COc1ccc2c(c1)/C(=N/c1n[nH]c(=S)s1)C(=O)N2 the growth was 17.1% (inactive). For O=C(Cc1nc2cc(Cl)c(Cl)cc2nc1CC(=O)c1cccnc1)c1cccnc1, the growth was 33.8% (inactive). For COc1ccccc1NC1=C(Cl)C(=O)c2nc(C)ccc2C1=O, the growth was -79.7% (active). O=C(Nc1ccc(Cl)cc1)N1NC(c2ccc(Cl)cc2)C=C1c1ccccc1 (stereo not given) was tested, and the growth was 98.3% (inactive). COc1ccc(CN2c3ccccc3Sc3ccccc32)cc1O was tested, and the growth was 9.33% (active).
